Screening results as filed in PubChem BioAssay.
Sampled rows, rich in hits. Any-hit rate of the full collection: about 11%.
Tau fluor cs: Counterscreen qHTS for Inhibitors of Tau Fibril Formation, Fluorescence Polarization; tau K18 P301L Alexa594 fluorescence, heparin fibrillization; 280,000 compounds, 0.93% hits; Potency, µM (top dose mostly 57.7 µM); note: nearly all actives have a fitted effect of over 55% in size
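Human tau K18 P301L (15 uM unlabeled, 0.24 uM Alexa 594-labeled) in 100 mM sodium acetate pH 7 with 20 uM heparin, 6 hr at 37 C. ThT 30 uM added, 1 hr ambient; Alexa 594 FP and total fluorescence read at 555/632 nm.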
Sfp inh: qHTS Assay for Inhibitors of Bacillus subtilis Sfp phosphopantetheinyl transferase (PPTase). Biochemical Sfp PPTase activity, qHTS. Potency, µM, hits mostly inhibitors. 310,000 compounds, 3.5% hits. AID 1490, 2009;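 note: the enzyme is Sfp with the accession as filed and its product quenches rhodamine fluorescence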
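Buffer: 50 mM Hepes-Na pH 7.6, 10 mM MgCl2, 0.01% Nonidet P-40, 0.01% BSA. Enzyme 15 nM, pre-exposed to compound 15 min; substrates then added and fluorescence change tracked over 30 min.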
G9a inh: qHTS Assay for Inhibitors of Histone Lysine Methyltransferase G9a | Histone-lysine N-methyltransferase EHMT2 (Homo sapiens), Q96KQ7 | G9a H3K9 monomethylation, AlphaScreen, 2 h | Potency, µM (doses to about 102 µM), most hits filed as inhibitors | 350,000 compounds, 8.8% hits | AID 504332, 2011; note: nearly all actives have a fitted effect of over 75% in size
Target sequence (Q96KQ7 913-1193 limits assumed): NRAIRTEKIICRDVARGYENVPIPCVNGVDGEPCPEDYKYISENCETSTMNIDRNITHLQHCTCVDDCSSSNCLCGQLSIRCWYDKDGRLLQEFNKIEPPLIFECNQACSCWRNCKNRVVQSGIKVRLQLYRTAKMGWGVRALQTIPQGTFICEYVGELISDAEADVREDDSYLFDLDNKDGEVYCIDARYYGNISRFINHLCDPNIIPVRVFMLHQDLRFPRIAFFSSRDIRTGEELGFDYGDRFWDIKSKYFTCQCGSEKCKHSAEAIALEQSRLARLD
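Enzyme 20 nM + cpd, 15 min RT; add b-H3K9 pep 500 nM / SAM 20 uM; 2 h RT; anti-H3K9me1 Ab 0.5 ug/mL + SA donor / anti-rabbit acceptor beads 20 ug/mL each, 10 min; AlphaScreen read.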
Coupling enz: qHTS Assay for Inhibitors of Fructose-1,6-bisphosphate Aldolase from Giardia Lamblia: Coupling assay counterscreen. coupling enzyme system counterscreen, AmpLite Red fluorescence. activity change, negative = inhibition, % at 58.2 µM, hits read low. 290,000 compounds, 0.67% hits. AID 2472, 2010; in the data active = activity change below about -30%
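First, compound is pin-transferred into glyceraldehyde-3-phosphate coupling-enzyme reagent at 57.5 uM final and held 10 min at RT. Next, substrate, coupling system and AmpLite Red are added. After 20 min RT, fluorescence (525/598 nm) is read.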
Tau ThT inhib: qHTS for Inhibitors of Tau Fibril Formation, Thioflavin T Binding; Microtubule-associated protein tau (Homo sapiens), P10636; recombinant tau K18 P301L (four-repeat tau fragment), heparin-induced fibrillization, ThT fluorescence; Potency, µM (titrated, usually from 57.4 µM), usual class: inhibitors; 270,000 compounds, 2.1% hits; AID 1460, 2008; note: nearly all actives have a fitted effect of over 55% in size
Target sequence (P10636 561-689 P618L limits assumed): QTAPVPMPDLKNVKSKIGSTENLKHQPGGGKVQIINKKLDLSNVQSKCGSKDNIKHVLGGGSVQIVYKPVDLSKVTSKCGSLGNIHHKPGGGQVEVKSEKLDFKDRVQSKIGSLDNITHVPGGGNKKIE
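K18 P301L tau (15 uM + 0.24 uM Alexa 594-tagged), heparin 20 uM, NaOAc pH 7, 6 h 37 C; ThT 30 uM, 1 h RT, ex 450/em 510 nm.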
Tau fibril FP: qHTS for Inhibitors of Tau Fibril Formation, Fluorescence Polarization; Microtubule-associated protein tau (Homo sapiens), P10636; AID 1468, 2008; Potency, µM (doses to about 57.7 µM), usual class: inhibitors; K18 P301L tau heparin fibrillization, Alexa594 FP, 6 h; 280,000 compounds, 0.39% hits; note: nearly all actives have a fitted effect of over 55% in size
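Human tau K18 […] P301L fragment, 15 uM unlabeled plus 0.24 uM Alexa 594-labeled tau (final), with compound and 20 uM heparin in 100 mM sodium acetate pH 7; 6 hr at 37 C, then Alexa 594 FP read.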
Each line names hits and unclear results; the compound was inactive in the other large screens; [ ] = dose if it differs, or a comment. Unless noted, calls come from the whole dose curve; as a rule, active = well fitted curve in the direction sought with a large enough effect; inconclusive = small, poorly fitted or top-dose-only effect, or another doubt; inactive = no such curve, though single readings can be large; an effect the other way counts as inactive or inconclusive.

Cc1c(OCC(=O)NCC2CCC(C(=O)NCCCO)CC2)ccc2c(-c3ccccc3)cc(=O)oc12 (centres undefined)	none (no result: Tau fluor cs, Tau ThT inhib, Tau fibril FP)
Nc1c(Cl)ncnc1N/N=C/c1cccnc1	Tau fluor cs inconclusive, Sfp inh 50µM, G9a inh 40µM, Tau fibril FP inconclusive (no result: Tau ThT inhib)
CCC(Oc1ccccc1)C(=O)Nc1nnc(S(=O)(=O)N2CCCCC2)s1 (centres undefined)	none (no result: Tau fluor cs, Coupling enz, Tau ThT inhib, Tau fibril FP)
Fc1ccccc1N1CCN(c2nccn3nc(-c4ccc(Br)cc4)cc23)CC1	none (no result: Sfp inh, Coupling enz)
O=C(CN1c2cccc3cccc(c23)S1(=O)=O)Nc1ccc(S(=O)(=O)N2CCOCC2)cc1	Sfp inh inconclusive, G9a inh 7.9µM
O=C1/C(=C/c2ccco2)Cc2ccccc21	G9a inh inconclusive, Tau ThT inhib inconclusive
COCCOC(=O)c1cc(C(=O)c2cc(Cl)ccc2O)coc1=N	none
CC(=O)Nc1cccc(-c2csc(NCc3ccco3)n2)c1	Tau fluor cs inconclusive, Sfp inh 45µM, Tau ThT inhib inconclusive
O=C(NC1CCCCC1)c1cccnc1C(=O)O	Sfp inh 79µM (no result: G9a inh)
CN(C)c1ccc(C(CNS(=O)(=O)c2ccc(F)cc2)N2CCCC2)cc1 (centres undefined)	none (no result: Sfp inh, Coupling enz)
CCOC(=O)C1=C(C)NC(C)=C(C(=O)OCC)C1c1c(F)c(F)c(F)c(F)c1F	none (no result: Tau fluor cs, Sfp inh, Coupling enz, Tau ThT inhib, Tau fibril FP)
COc1ccccc1-c1nnc(SCCN2CCOCC2)n1-c1ccc(C)cc1	G9a inh 16µM
COc1cccc(NC(=O)Cn2c(=O)n(CCCCC(=O)NCc3ccccc3Cl)c(=O)c3ccccc32)c1	Tau fluor cs inconclusive, Tau fibril FP inconclusive (no result: Sfp inh, Coupling enz)
O=[N+]([O-])C(=C1SCCS1)C(=C(Cl)Cl)N1CCCCC1	Tau fluor cs inconclusive, G9a inh 6.3µM, Tau ThT inhib inconclusive
Fc1cccc2sc(Nc3nc4cc5c(cc4s3)OCO5)nc12	Tau fluor cs 7.94µM[quencher], Tau ThT inhib 7.94µM
CC(C)c1ccc(NS(=O)(=O)c2ccc3nc(-c4ccccc4)[nH]c3c2)cc1	Tau fluor cs inconclusive, Tau ThT inhib inconclusive, Tau fibril FP 10µM (no result: Sfp inh, Coupling enz)
COc1cccc(NCc2cc3c(C(C)(C)C)nn(-c4ccccc4)c3[nH]c2=O)c1	Tau fluor cs inconclusive, G9a inh 25µM
Cc1cnc(NC(=O)C(C)N2CCN(C)CC2)s1 (centres undefined)	Sfp inh inconclusive, G9a inh 13µM
CC(C)CC(NC(=O)c1ccccc1)C(=O)OCC(=O)Nc1ccc(S(N)(=O)=O)cc1 (centres undefined)	none
COc1ccccc1CNc1ncncc1-c1ccccc1C(F)(F)F	none (no result: Tau fluor cs, Tau ThT inhib, Tau fibril FP)
COc1ccc(C2CC(c3ccc(F)cc3)=NN2c2ccccc2)cc1OC (centres undefined)	G9a inh inconclusive (no result: Tau fluor cs, Tau ThT inhib, Tau fibril FP)
CO[C@@H]1COC(=O)C/C=C\[C@H](C)COC(=O)[C@H](C)NC(=O)C/C=C\[C@H]1C	none (no result: G9a inh)
Cc1cccc2sc(NNC(=O)c3ccc(S(=O)(=O)N4CCCC(C)C4)cc3)nc12 (centres undefined)	Tau fluor cs inconclusive, Sfp inh inconclusive, G9a inh 25µM, Tau ThT inhib inconclusive
O=C(CNC(=O)C12CC3CC(CC(C3)C1)C2)N/N=C\c1ccccn1	none
COC(=O)c1c(NC(=O)CN2CCC3(O)CCCCC3C2c2ccccc2OC)sc(C)c1C (centres undefined)	none
CC1CCN(S(=O)(=O)c2nnc(NC(=O)c3cccc(Cl)c3)s2)CC1	Tau ThT inhib inconclusive
CCn1c(C(=O)N2CCCC(C(=O)N3CCN(c4cc(C)ccc4C)CC3)C2)cc2sccc21 (centres undefined)	none (no result: Sfp inh, Coupling enz)
O=C(O)COc1ccccc1/C=N/NC(=O)c1ccc(F)cc1	G9a inh 45µM
CCOc1ccccc1C(=O)NC1CCNCC1	none (no result: Tau fluor cs, G9a inh, Tau ThT inhib, Tau fibril FP)
COCCNC(=O)C(=O)NNS(=O)(=O)c1ccc(Cl)cc1	none (no result: G9a inh)
C(=N\Nc1nc2ccccc2[nH]1)/c1c[nH]c2ccccc12	Tau fluor cs 16µM[quencher], Sfp inh inconclusive, Tau ThT inhib 13µM
Nc1ncc(S(=O)(=O)NCc2ccccc2F)cn1	none (no result: Sfp inh, Coupling enz)
